In PubChem BioAssay one finds inhibition data, which are given here for 40 molecules.

SMILES strings stand for the structures. Values joined by “and” are separate entries in the source; they are usually repeats but may differ in a detail not shown here. Identical values can stand only once. Active and inactive are the calls of the source. How the calls were made is not given here.

Usually inhibition stands for how much of the control response was suppressed.

Sequence of Pantothenate synthetase (Mycobacterium tuberculosis (strain ATCC 25618 / H37Rv)) (P9WIL5 whole entry, looked up): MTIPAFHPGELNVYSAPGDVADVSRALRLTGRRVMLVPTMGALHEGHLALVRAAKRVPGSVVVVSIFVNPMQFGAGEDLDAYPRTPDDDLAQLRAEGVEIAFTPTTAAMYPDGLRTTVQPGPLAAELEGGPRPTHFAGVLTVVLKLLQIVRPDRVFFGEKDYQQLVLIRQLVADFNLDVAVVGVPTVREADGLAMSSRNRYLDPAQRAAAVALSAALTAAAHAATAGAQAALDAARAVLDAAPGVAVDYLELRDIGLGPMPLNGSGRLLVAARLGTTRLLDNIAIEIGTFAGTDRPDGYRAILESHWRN

The experiment has as its target Pantothenate synthetase (Mycobacterium tuberculosis (strain ATCC 25618 / H37Rv)) (UniProt P9WIL5). Briefly: Recombinant Mtb pantothenate synthetase (PanC) inhibitors, coupled enzyme, confirmatory (AID 375).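 Further: 0% = full reaction with vehicle and 100% = no enzyme background.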 The note with it: coupled enzyme assay; at 10 µM, active compounds read high.
On to `CC(C)(C)C1CCc2[nH]nc(C(=O)O)c2C1` (stereo not given), for which the inhibition was 5% (inactive).

`CC1=C(C(=O)Nc2ccccc2C)C(c2ccc(C)o2)N2C(=O)CSC2=N1` (stereo not given): the inhibition is 0% (inactive).

Consider `c1ccc(-c2ccccc2OCCn2cncn2)cc1`, for which the inhibition is 5% (inactive). As for `O=C(Nc1ccccc1)c1cnc2n(c1=O)CCS2`, the inhibition was 0% (inactive). In the case of `Cn1c(C(=O)NCCN2CCN(c3ccccc3F)CC2)cc2c(=O)n(C)c3ccccc3c21`, the inhibition is 7% (inactive). Consider `Cc1c(NC(=O)c2ccc(CN3CCc4ccccc4C3)cc2)c(=O)n(-c2ccccc2)n1C`, for which the inhibition was 0% (inactive). With `COc1cccc(CN2C(=O)C3(C(C#N)=C(N)OC4=C3C(=O)CCC4)c3ccccc32)c1` (stereo not given) the figure was 0% (inactive). With `O=c1oc2ccccc2n1CCc1ccccc1` the figure was 4% (inactive); with `COc1cc(CN(C)CC(=O)c2[nH]c(C)c(C(C)=O)c2C)ccc1OC(F)F`, 0% (inactive); with `CN(C)CCCN1C(=O)C(=O)/C(=C(/O)c2ccncc2)C1c1cccc(Br)c1` (stereo not given), 1% (inactive).

As for `Oc1ccccc1C1=Nc2nc3ccccc3n2C(c2ccccc2)C1` (stereo not given), the inhibition is 0% (inactive). On to `CCOC(=O)C1CCN(C(=O)C2CCN(S(=O)(=O)c3cc(Cl)ccc3Cl)CC2)CC1`, for which the inhibition was 12% (inactive). The value for `C[C@]12CC[C@H]3[C@@H](CCC4=CC(=O)CC[C@@]43C)[C@@H]1CC[C@@H]2C(=O)CO` was 0% (inactive).

`Cc1cc2ccccc2c(=O)n1CC(=O)N(C)c1ccc(F)cc1`: the inhibition is 0% (inactive).

As for `CCCCNC(=O)c1nc2ncc(Br)cn2n1`, the inhibition was 2% (inactive). Consider `O=C(CSc1nc2ccccc2s1)N1CCN(C(=O)c2ccco2)CC1`, for which the inhibition is 0% (inactive). For the molecule `CC(=O)N1CCN=C1SCc1c(F)cccc1Cl`, the inhibition is 2% (inactive). `CN(c1cccc(NC(=O)COc2ccccc2)c1)S(C)(=O)=O`: the inhibition was 6% (inactive). As for `CCN1C(=O)C(C(=O)Nc2ccc(OC)cc2)C2CC1(C)Oc1ccccc12` (stereo not given), the inhibition is 0% (inactive). For `CCN(CC)CC(=O)Nc1c(C)cccc1C`, the inhibition was 7% (inactive) and 0% (inactive). For `O=C(Nc1nc2c(s1)CCc1ccccc1-2)c1cccs1`, the inhibition is 8% (inactive). In the case of `CC(=O)C1=C(O)C(=O)N(c2ccc(C(=O)O)cc2)C1c1ccccc1` (stereo not given), the inhibition is 0% (inactive). As for `Cc1ccc(CC23CN4CCN(CC(C4)C2O)C3)c(C)c1` (stereo not given), the inhibition was 1% (inactive). Consider `Cc1ccc(CN2C(=O)CCC2C(=O)NCCCN2CCC(C)CC2)cc1` (stereo not given), for which the inhibition was 8% (inactive).

As for `CCCn1c(N2CCN(CC(=O)Nc3ccc4c(c3)OCCO4)CC2)nc2ccccc21`, the inhibition was 6% (inactive). Take `CCOC(=O)Cn1nnc(-c2ccc(SC)cc2)n1`: the inhibition was 0% (inactive). For the molecule `CCOC(=O)c1c(NCc2ccc3c(c2)OCO3)c2ccccc2[nH]c1=O`, the inhibition was 0% (inactive). With `CCCCc1nccn1CCn1ccnc1CCCC` the figure was 0% (inactive); with `O=P1(O)C=C(c2ccccc2)NC(c2ccccc2)=C1`, 0% (inactive); with `O=C(Nc1ccc(Cl)c(C(F)(F)F)c1)N1CCCC(O)C1` (stereo not given), 4% (inactive). With `CCOC(=O)CSc1nnc(-c2ccccc2OC)o1` the figure was 0% (inactive); with `CN1CCc2nc(SCCOc3ccccc3)c(C#N)cc2C1`, 0% (inactive). With `O=C(O)/C=C/c1ccc(O)c(O)c1`, the inhibition was 1% (inactive).

In the case of `Cc1nc2sc3c(c2c(=O)o1)CCC3`, the inhibition is 2% (inactive). Regarding `CCn1cc(C(=O)O)c(=O)c2cc(F)c(N3CCNCC3)cc21`, the inhibition is 0% (inactive). Take `COc1ccc(CCNS(=O)(=O)c2ccc3c(c2)CCN3C(=O)CCC(=O)O)cc1OC`: the inhibition is 0% (inactive).

Take `O=C(NC(NC1CCS(=O)(=O)C1)C(=O)c1cccs1)c1ccccc1` (stereo not given): the inhibition is 1% (inactive).

Take `CCOC(=O)c1oc2cccc(OC(C)=O)c2c1C`: the inhibition is 4% (inactive).

For `CCOC(=O)N1CCN(C(=O)c2ccc3c(SCC(=O)O)c4c(nc3c2)CCCC4)CC1`, the inhibition was 0% (inactive).

For the molecule `Cc1nc2cccc(C(=O)NC3CCCCC3)c2o1`, the inhibition is 0% (inactive).
